About 83,000 compounds went through this panel and 20% of them were active in at least one assay; those are over-represented in the sample as a whole.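 Percent growth is the endpoint: 0 to 100 indicates growth inhibition (40 means 60% inhibition), 0 means no net growth, and negative values indicate cell death.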 A number with no mark means an inactive call. Calls of active or inactive are those of the source. The calls were made as follows: active = growth percent below 10; inactive = the rest.

We go through 13 compounds from PubChem BioAssay (NCI).

Among the test systems are HCT-15 colon; HT29 colon; SNB-75 CNS; SNB-19 CNS; U251 CNS; PC-3 prostate; SK-MEL-5 melanoma; UACC-62 melanoma; LOX IMVI melanoma; SK-MEL-28 melanoma.
Holding throughout (assay): NCI-60 one-dose screen, 48 h (100 = growth as untreated, 0 = no growth, -100 = all killed)
What all share (settings): 10 µM unless noted

As to `O=C(CSc1nnc(-c2cc(-c3ccc(Cl)cc3)nc3ccccc23)n1-c1ccccc1)Nc1ccc(Cl)cc1`, the growth was 97% with HCT-15 colon; 104% with HT29 colon; 94.2% in the assay with SNB-75 CNS; 94.5% with SNB-19 CNS; 98.7% in the assay with U251 CNS; 80.3% in the assay with PC-3 prostate. Further, the growth with SK-MEL-5 melanoma was 101%; in the assay on UACC-62 melanoma, 87.1%; in the assay with LOX IMVI melanoma, 95.8%; with SK-MEL-28 melanoma, 103%.
As for `CCOC(=O)c1c(NC(=S)Nc2ccc([N+](=O)[O-])cc2)sc2c1CCCCC2`, the growth in the assay on HCT-15 colon was 66.6%; in the assay on HT29 colon, 105%; in the assay with SNB-75 CNS it was 86.6%; in the assay on SNB-19 CNS, 82.2%; in the assay with U251 CNS it was 76.6%; in the assay with PC-3 prostate it was 43.6%. The growth in the assay on SK-MEL-5 melanoma was 42.6%; in the assay on UACC-62 melanoma it was 47.8%; in the assay with LOX IMVI melanoma, 84.4%; in the assay with SK-MEL-28 melanoma, 85.5%.
Consider `COc1ccccc1/C=C/C1=C(C)CCC(c2ccccc2OC)C1C` (stereo not given), for which the growth with HCT-15 colon is 9.57% (active); in the assay on HT29 colon it was 5.56% (active); in the assay with SNB-75 CNS, 42.2%; in the assay with SNB-19 CNS, 19.6%; in the assay with U251 CNS, 15.4%; in the assay on PC-3 prostate, -33.2% (active). The growth in the assay on SK-MEL-5 melanoma was -13.3% (active); with UACC-62 melanoma, 10%; in the assay with LOX IMVI melanoma, 7.24% (active); in the assay on SK-MEL-28 melanoma, 49.8%.
For the compound `O=C(CSc1nc(-c2ccccc2)cn1-c1ccc(Cl)cc1)c1ccc([N+](=O)[O-])cc1`, the growth in the assay with HCT-15 colon was 76.1%; in the assay on HT29 colon, 56.1%; in the assay with SNB-75 CNS, 93.8%; in the assay on SNB-19 CNS, 90.8%; in the assay on U251 CNS, 93.3%; with PC-3 prostate it was 73.2%. Besides, the growth in the assay on SK-MEL-5 melanoma is 80.8%; with UACC-62 melanoma it was 66.2%; with LOX IMVI melanoma it was 96.1%; in the assay on SK-MEL-28 melanoma, 89%.
As to `O=C1c2cccnc2C(=O)c2c1c(C(=O)OCCCN1CCOCC1)c1ccccn21`, the growth was -42.2% (active) in the assay with HCT-15 colon; -67.8% (active) in the assay on HT29 colon; -81.3% (active) in the assay with SNB-75 CNS; 9.22% (active) in the assay with SNB-19 CNS; -70.7% (active) in the assay on U251 CNS; -0.15% (active) in the assay with PC-3 prostate. Moreover, the growth with SK-MEL-5 melanoma was -94.9% (active); with UACC-62 melanoma it was -40.7% (active); with LOX IMVI melanoma, -29.1% (active); with SK-MEL-28 melanoma it was 37.7%.
Regarding `COC(=O)[C@H](C)NC(=O)[C@@H]1CCCN1C(=O)CNC(=O)[C@H](C)N`, the growth is 97.4% with HCT-15 colon; 104% with HT29 colon; 78.3% with SNB-75 CNS; 98.6% in the assay with SNB-19 CNS; 103% in the assay with U251 CNS; 102% in the assay on PC-3 prostate. The growth is 101% in the assay on SK-MEL-5 melanoma, 88.8% in the assay on UACC-62 melanoma, 96.3% in the assay on LOX IMVI melanoma and 118% in the assay on SK-MEL-28 melanoma.
Regarding `O=C(/C=C/c1ccco1)Nc1ncc(Cc2ccc(F)cc2)s1`, the growth with HCT-15 colon was 15.3%; in the assay on HT29 colon, 7.2% (active); with SNB-75 CNS it was 19.9%; in the assay on SNB-19 CNS, 48%; in the assay on U251 CNS it was 22.6%; with PC-3 prostate, 30.2%. Also, the growth with SK-MEL-5 melanoma is 25.9%; in the assay on UACC-62 melanoma, 16.8%; with LOX IMVI melanoma it was 28.9%; in the assay with SK-MEL-28 melanoma it was 48%.
As to `COc1ccc(/C(C)=C(\c2ccc(Cl)cc2)c2ccc(OCCCN(C)C)cc2)cc1`, the growth in the assay with HCT-15 colon is 20.4%; in the assay on HT29 colon, 1.29% (active); in the assay on SNB-75 CNS it was 97.2%; in the assay with SNB-19 CNS, 73.8%; in the assay on U251 CNS it was 41%; in the assay with PC-3 prostate, 68.2%. Further, the growth with SK-MEL-5 melanoma was 37.8%; in the assay with UACC-62 melanoma it was 83.9%; in the assay on LOX IMVI melanoma, 22.1%; with SK-MEL-28 melanoma it was 75.1%.
Turning to `COc1cc(C(=O)c2c(-c3ccccc3)oc3ccccc23)cc(OC)c1O`, the growth in the assay with HCT-15 colon was 32.1%; in the assay with HT29 colon, 109%; in the assay on SNB-75 CNS it was -1.53% (active); in the assay with SNB-19 CNS, 32.8%; in the assay with U251 CNS, 25.6%; in the assay on PC-3 prostate, 43.9%. The growth with SK-MEL-5 melanoma was 16.4%; in the assay with UACC-62 melanoma, 35.2%; with LOX IMVI melanoma it was 37.2%; in the assay with SK-MEL-28 melanoma it was 66%.
As to `O=C(/C=C/c1ccco1)c1ccc(Nc2ccnc3cc(Cl)ccc23)cc1`, the growth was 59.7% in the assay with HCT-15 colon; 23.4% with HT29 colon; 105% in the assay on SNB-75 CNS; 95.1% in the assay on SNB-19 CNS; 56.5% in the assay with U251 CNS; 80.5% with PC-3 prostate. Moreover, the growth is 68.8% in the assay on SK-MEL-5 melanoma, 108% in the assay on UACC-62 melanoma, 76.6% with LOX IMVI melanoma and 103% with SK-MEL-28 melanoma.
In the case of `CCOC(=O)/C=C1\S/C(=N\Nc2cc(=O)[nH]c3ccc(OC)cc23)N(c2ccccc2)C1=O`, the growth with HCT-15 colon is 93.3%; with HT29 colon it was 108%; in the assay on SNB-75 CNS, 91.1%; in the assay on SNB-19 CNS, 95%; with U251 CNS, 92.9%; in the assay with PC-3 prostate, 99.3%. The growth was 103% in the assay on SK-MEL-5 melanoma, 100% with UACC-62 melanoma, 97.3% in the assay with LOX IMVI melanoma and 108% in the assay with SK-MEL-28 melanoma.
On to `CSc1nc(N)c2c(n1)NC(c1ccccc1)C1CCc3ccccc3C1=N2` (stereo not given), for which the growth with HCT-15 colon was 46.8%; with HT29 colon it was 42.7%; in the assay with SNB-75 CNS it was 84%; in the assay on SNB-19 CNS it was 79%; in the assay on U251 CNS, 68.2%; in the assay with PC-3 prostate, 11.9%. The growth with SK-MEL-5 melanoma was 51%; in the assay on UACC-62 melanoma it was 42.6%; in the assay on LOX IMVI melanoma, 43.3%; with SK-MEL-28 melanoma, 81.5%.
As for `CN1CCN(c2ccc(Nc3ncc4[nH]c(=O)n(Cc5ccccc5N)c4n3)cc2)CC1`, the growth in the assay on HCT-15 colon is 106%; in the assay on HT29 colon, 80.2%; with SNB-75 CNS, 39.9%; with SNB-19 CNS, 107%; in the assay with U251 CNS, 100%; in the assay on PC-3 prostate it was 83.1%. Further, the growth in the assay on SK-MEL-5 melanoma is 101%; in the assay with UACC-62 melanoma, 97.6%; in the assay on LOX IMVI melanoma it was 88.7%; in the assay on SK-MEL-28 melanoma, 111%.
